This is an account of results in PubChem BioAssay (NCATS).

A short description of assay [1]: Cell Viability - N2a (AID 540).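 For activity change, negative = cytotoxicity: plate controls were DMSO alone for no effect and tamoxifen control for full effect.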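 Note: cells exposed to compound for 40 h at 37 °C; nearly all actives have a fitted effect of over 45% in size.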 Note: potency is the fitted concentration of half-maximal effect. Particulars: N2a mouse neuroblastoma cell viability; activity change, negative = cytotoxicity: at 92.2 µM (top of the series). The gist of the method:
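First, 1500 N2a cells per well incubate 5 hr at 37 °C; next, compounds are added and incubated 40 hr at 37 °C; finally CellTiter-Glo is added and luminescence read after 20 min, with AC50 derived by Hill modeling.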

Assay [2] can be described thus: Cell Viability - NIH 3T3 (AID 541).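 For activity change, negative = cytotoxicity: plate controls were DMSO alone for no effect and tamoxifen positive control for full effect.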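 Note: cells exposed to compound for 40 hours; nearly all actives have a fitted effect of over 25% in size.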 Note: potency is the fitted concentration of half-maximal effect. Particulars: NIH 3T3 cell viability, qHTS; activity change, negative = cytotoxicity: at 92.2 µM (top of the series). The method in brief: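 AC50 values reflect concentration-dependent loss of intracellular ATP in NIH 3T3 cells after 40 hr treatment in complete culture medium, quantified by luciferase-based luminescence.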
Background: qHTS replaces the single test concentration by a dilution series.

A short description of assay [3]: Cell Viability - H-4-II-E (AID 543).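 Note: cells exposed to compound for 40 hours; nearly all actives have a fitted effect of over 35% in size.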 Note: potency is the fitted concentration of half-maximal effect. The gist of the method:
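Here, cytotoxicity is measured in the rat hepatoma line H-4-II-E as loss of intracellular ATP after 40 hr compound treatment, detected by luciferase luminescence.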

A short description of assay [4]: Cell Viability - Renal Proximal Tubule (AID 545).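 Note: cells exposed to compound for 40 hours; nearly all actives have a fitted effect of over 40% in size.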 Note: potency is the fitted concentration of half-maximal effect. The conditions noted are these: renal proximal tubule cells viability; activity change, negative = cytotoxicity: at 91.7 µM (top of the series) unless noted. The gist of the method:
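Rat kidney proximal tubule cells, freshly isolated; 1000 cells/well, 5 hr settle, compound 40 hr 37 °C. CellTiter-Glo 20 min RT, luminescence read. AC50 by standard Hill fit.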

The nature of assay [5]: Cell Viability - Mesenchymal (AID 546).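 Note: cells exposed to compound for 40 hours before reading.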 Note: potency is the fitted concentration of half-maximal effect. Particulars: mesenchymal cells viability, qHTS; activity change, negative = cytotoxicity: at 91.7 µM (top of the series). The method in brief: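 Normal human renal glomerulus-derived kidney mesenchymal cells, 1000 per well in complete medium, were treated with compounds for 40 hr at 37 °C. Viability was read as intracellular ATP by CellTiter-Glo luminescence; AC50 values came from Hill-equation fits of qHTS concentration-response data.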

Assay [6] is described as follows: Cellular Toxicity (caspase-3) HUV-EC-C (AID 656). The gist of the method:
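Luminescent caspase-3/7 activation (aminoluciferin substrate cleavage) in HUV-EC-C cells after 16 hr compound exposure, 37°C. Signal normalized to DMSO basal and 100 uM tamoxifen as 100%; AC50 from concentration-response fitted with the Hill equation.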

The nature of assay [7]: Cellular Toxicity (caspase-3) BJ (AID 658).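 Note: cells exposed to compound for 16 hours; 0% = DMSO basal and 100% = 10 µM staurosporine.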 The gist of the method: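 Luminescent aminoluciferin-substrate cleavage reports caspase 3/7 activity in normal human BJ fibroblasts after 16 hr compound exposure at 37 °C. Normalized to DMSO (basal) and 10 uM staurosporine (100%); AC50 from Hill fit of concentration-response.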
The nature of assay [8]: Cellular Toxicity (caspase-3) MRC-5 (AID 659).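 Note: cells exposed to compound for 16 h at 37 °C; 0% = DMSO basal and 100% = 10 µM staurosporine.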 The method in brief:
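Luminescence from caspase-cleaved aminoluciferin substrate (Caspase-Glo 3/7, 1 hr RT) reports caspase 3/7 activity in MRC-5 lung fibroblasts after 16 hr compound exposure. Normalized to DMSO basal and 10 uM staurosporine as 100%; AC50 from Hill fits.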

A short description of assay [9]: Cellular Toxicity (caspase-3) Mesangial (AID 660).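 Note: combined caspase 3 and 7 activity read by Caspase-Glo luminescence; cells exposed to compound for 16 h before the caspase read.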 Particulars: Potency: caspase-3 activation. The method in brief:
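Concentration-response qHTS: compound-induced rise in caspase 3/7 luminescence in human mesangial cells after 16 h, normalized to DMSO and 100 uM tamoxifen controls.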

Assay [10] is described as follows: Cellular Toxicity (caspase-3) N2a (AID 665).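 Note: compound exposure lasted 16 h at 37 °C before readout.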 The gist of the method: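 Plated mouse neuroblastoma N2a cells received titrated compounds for 16 h in complete medium. Caspase activity was then detected with a peptide-aminoluciferin luminescent reagent.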
The nature of assay [11]: Cellular Toxicity (caspase-3) NIH 3T3 (AID 666).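 Note: caspase signal read after 16 h compound exposure; 0% = DMSO basal and 100% = 100 µM tamoxifen stimulation.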 The method in brief:
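Concentration-response qHTS in NIH 3T3 mouse fibroblasts scores caspase-3/7 activation as rising luminescence after 16 hr compound exposure. Signals are scaled between DMSO-only and 100 uM tamoxifen.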

Assay [12] is described as follows: Cell Viability - LYMP1-003 - Assay at 24 hr (AID 963). Note: potency is the fitted concentration of half-maximal effect. The gist of the method: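 Acute toxicity in LYMP1-003 lymphoblastoid cells: 24 hr compound treatment at 37 C, ATP measured with CellTiter-Glo after 30 min at room temperature. AC50 derived by fitting the Hill equation to qHTS titrations.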
Assay [13] is described as follows: Cell Viability - LYMP2-003 (AID 965).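 For activity change, negative = cytotoxicity: 0% = DMSO only and full effect = 92 µM tetraoctylammonium bromide.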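 Note: cells exposed to compounds for 24 h before reading; nearly all actives have a fitted effect of over 50% in size.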 Note: potency is the fitted concentration of half-maximal effect. The method in brief:
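CellTiter-Glo luminescence (cellular ATP) after 24 h compound exposure at 37 C in complete medium; 2500 cells/well, 5 h settling beforehand. Concentration-response fitted to standard Hill equation for AC50. Tetraoctylammonium bromide served as positive control.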

Assay [14] in a line: Cell Viability - LYMP2-015 (AID 971). Note: nearly all actives have a fitted effect of over 55% in size. Note: potency is the fitted concentration of half-maximal effect. The method in brief: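 Acute toxicity was scored as a concentration-dependent drop in intracellular ATP in lymphoblastoid cells after 24 hr compound exposure in complete medium. Detection used CellTiter-Glo luciferase luminescence.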
Assay [15] can be described thus: Cell Viability - LYMP2-019 (AID 973).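 For activity change, negative = cytotoxicity: 0% = DMSO alone and full effect = 92 µM tetraoctylammonium bromide.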 Note: nearly all actives have a fitted effect of over 55% in size. Note: potency is the fitted concentration of half-maximal effect. The gist of the method:
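Cells plated at 2500/well and allowed 5 hr at 37 C before compound addition. After 24 hr incubation, CellTiter-Glo reagent was added, plates sat 30 min at room temperature, and luminescence was recorded.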

Assay [16] can be described thus: Cell Viability - LYMP2-016 (AID 984). For activity change, negative = cytotoxicity: % is set by controls: 0 for no effect and ±100 for the full control effect.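 Note: cells exposed to compound for 24 hours at 37 °C; nearly all actives have a fitted effect of over 55% in size.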 Note: potency is the fitted concentration of half-maximal effect. The method in brief: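 qHTS, 1536-well: 2500 LYMP2-016 cells/well, 5 hr 37 C, compound added, 24 hr 37 C, CellTiter-Glo 30 min RT, luminescence. Tetraoctylammonium bromide positive control. AC50 via Hill fit.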
Assay [17] can be described thus: Cell Viability - LYMP2-018 (AID 985).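 For activity change, negative = cytotoxicity: plate controls were DMSO only for no effect and tetraoctylammonium bromide at 92 µM for full effect.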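 Note: compound exposure lasted 24 hr at 37 °C; nearly all actives have a fitted effect of over 50% in size.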 Note: potency is the fitted concentration of half-maximal effect. The gist of the method:
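Acute cytotoxicity is scored as a concentration-dependent drop in intracellular ATP after 24 hr exposure of the lymphoblastoid line in complete culture medium, measured by luciferase luminescence. Potency is expressed as AC50 from Hill modelling.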

For assay [18], the target named is Tumor necrosis factor (Homo sapiens) (UniProt P01375). The assay can be described thus: qHTS assay to identify small molecules that stimulate Tumor Necrosis Factor-alpha (TNF-alpha) secretion (AID 651757; active = well fitted curve in the direction sought with a large enough effect in the signal ratio; the % refers to the signal ratio; note: 0% is about no effect). The method in brief: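 Secreted TNF-alpha from compound-treated THP-1 cells (17 hrs, 37 C) was quantified with a homogeneous time-resolved fluorescence antibody assay.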

Assay [19] is described as follows: Cell Viability - Hek293 (AID 427;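 active = compounds whose dose-response curve shows a full or clear partial loss of cell viability, called from curve shape rather than a numeric limit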;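 note: potency is the fitted concentration of half-maximal effect; cells exposed to compound for 40 hours at 37 °C before reading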). Particulars: qHTS. The gist of the method:
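Luminescent ATP content (CellTiter-Glo, 20 min at room temperature) was measured after a 40 hr, 37 °C compound exposure of HEK293 cells. AC50 values came from Hill-equation fits of qHTS concentration-response data normalized to DMSO and 100 uM tamoxifen.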

Assay [20] in a line: Cellular Toxicity (caspase-3) Hek293 (AID 664).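 Note: cells exposed to compound for 16 h at 37 °C before readout.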 The conditions noted are these: HEK293 caspase-3 activation, DMSO = 0%, 100 µM tamoxifen = 100%; at 92.2 µM (top of the series). The gist of the method:
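Activation of caspase-3/7 is measured as increased luminescence from cleaved peptide-aminoluciferin substrate in HEK293 cells treated 16 hours at 37 °C. AC50 values come from Hill-equation fits of concentration-response data.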

A number with no mark means an inactive call. Records with an inconclusive call do not appear. Calls of active or inactive are those of the source. Unless noted, calls come from the whole dose curve; as a rule, active = well fitted curve in the direction sought with a large enough effect; inconclusive = small, poorly fitted or top-dose-only effect, or another doubt; inactive = no such curve, though single readings can be large; an effect the other way counts as inactive or inconclusive.

Sequence of Tumor necrosis factor (Homo sapiens) (P01375 whole entry, looked up): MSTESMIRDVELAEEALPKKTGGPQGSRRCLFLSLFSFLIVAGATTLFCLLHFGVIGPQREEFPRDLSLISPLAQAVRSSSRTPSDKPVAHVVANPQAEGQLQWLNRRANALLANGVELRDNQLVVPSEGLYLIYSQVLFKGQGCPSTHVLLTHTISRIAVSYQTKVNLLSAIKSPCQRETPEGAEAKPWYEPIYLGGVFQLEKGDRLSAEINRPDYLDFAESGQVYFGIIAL

In the case of `Oc1c(Br)c(Br)c(Br)c(Br)c1Br`, the activity change, negative = cytotoxicity in assay [1] was -118% (active). Further, the Potency entry in assay [2], in assay [4], in [5], in assay [9], in [12] and in [13] was “inactive” in each case. Besides, the Potency result in [14], in assay [15], in [16], in [17] and in assay [18] was “inactive” each time. For the same compound, the Potency in assay [3] is 50.1 µM (active). In addition, the call in assay [6], in assay [7], in assay [8], in assay [10] and in [11] was inactive.
For the compound `Cc1ccc(O)cc1C`, in assay [19], the Potency is greater than 92 µM.
Consider `OC(c1ccc(Cl)cc1)(c1ccc(Cl)cc1)C(Cl)(Cl)Cl`, for which, in assay [19], the Potency is greater than 92 µM. Also, the activity change, negative = cytotoxicity in [1] is -118% (active). Besides, the Potency entry in assay [2], in assay [3], in assay [4], in assay [5], in assay [9] and in assay [12] was “inactive” in each case. Also, the Potency result in assay [13], in [14], in assay [15], in [16], in [17] and in assay [18] was “inactive” each time. Moreover, the compound was called inactive in assay [6], in [7], in [8], in assay [10] and in assay [11].
For `FC(F)(F)c1ccc(Cl)cc1`, the Potency in [19] is greater than 92 µM. In addition, the activity change, negative = cytotoxicity in assay [1] was 6.85%. The Potency result in [2], in assay [3], in assay [4], in assay [5], in assay [9] and in assay [12] was “inactive” throughout. The Potency result in [13], in assay [14], in [15], in assay [16], in assay [17] and in [18] was “inactive” throughout. Besides, the call in [6], in assay [7], in assay [8], in [10] and in assay [11] was inactive. Also, the caspase-3 activation in assay [20] was 3.4%.
For the compound `Nc1ccccc1C(=O)OCCc1ccccc1`, in assay [19], the Potency was greater than 92 µM. In [1], the activity change, negative = cytotoxicity is -14.5%. In addition, the Potency result in [3], in [5], in [9], in assay [12], in [13] and in [14] was “inactive” each time. In addition, the Potency entry in assay [15], in [16], in assay [17] and in assay [18] was “inactive” each time. For the same compound, the compound was classed as inactive in assay [6], in [7], in assay [8] and in assay [10]. Besides, in assay [20], the caspase-3 activation was -6.67%.
On to `CN(C)c1ccc(N=O)cc1`, for which the Potency is 47.4 µM (active) in assay [19]; 31.6 µM (active) in assay [1]; 12.6 µM (active) in assay [2]; 6.31 µM (active) in assay [3]; 15.8 µM (active) in assay [4]; 31.6 µM (active) in assay [5]. The Potency in assay [12] is 7.94 µM (active); in assay [13], 1.26 µM (active); in assay [14], 1 µM (active); in assay [15] it was 1 µM (active); in assay [16], 1.58 µM (active); in assay [17] it was 1.26 µM (active). Besides, the call in [6], in assay [7], in [8], in assay [10] and in assay [11] was inactive. The Potency result in assay [9] was “inactive”. The caspase-3 activation in assay [20] is 9.09%.
